Assay [1] deals with Human papillomavirus type 1a protein E7 (residues 44-93). Description: HPV1a E7 fragment binders on microarrays, primary screen, biochemical, small-molecule microarray, residues 44-93, 635 nm fluorescence (AID 1108).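 Note: E7 fragment applied at 1 µg/mL in TBST for 1 h at 4 C; score combines spot fluorescence with its signal to noise ratio.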 The settings on record: small-molecule microarray binding, fluorescence 635 nm; higher = more signal.
Assay [2] is described as follows: modulators of HCV replicon luciferase signal, primary screen, HCV replication inhibitor project, Huh7 cells, luciferase reporter (AID 1109).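 Note: huh7 hepatoma cells harbouring a luciferase neomycin HCV replicon reporter; luciferase luminescence as measure of HCV replicon replication; test concentration not given here.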 The settings on record: 48 h, higher = more signal.
The target of assay [3] is Left-right determination factor 2 (Homo sapiens) (UniProt O00292). Nature of the assay: LEFTY2 binders on small-molecule microarrays, primary screen, biochemical, small-molecule microarray, 635 nm fluorescence scan (AID 1110). The settings on record: LEFTY2 binding, higher = more signal.
Chain of Left-right determination factor 2 (Homo sapiens) (O00292 whole entry, looked up): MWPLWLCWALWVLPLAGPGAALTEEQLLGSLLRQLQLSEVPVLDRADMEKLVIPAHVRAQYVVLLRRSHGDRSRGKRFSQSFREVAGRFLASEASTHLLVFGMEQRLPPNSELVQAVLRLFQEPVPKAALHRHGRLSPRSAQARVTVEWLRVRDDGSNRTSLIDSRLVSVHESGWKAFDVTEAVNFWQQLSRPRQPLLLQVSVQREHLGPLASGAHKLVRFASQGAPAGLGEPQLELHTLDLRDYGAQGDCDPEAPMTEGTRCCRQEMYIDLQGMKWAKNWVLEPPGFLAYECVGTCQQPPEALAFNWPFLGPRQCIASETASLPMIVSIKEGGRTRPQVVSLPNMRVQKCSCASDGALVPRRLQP
The target of assay [4] is Calmodulin-1 (Homo sapiens) (UniProt P0DP23). Description: CALM1 binders on microarrays, EGTA buffer, profiling panel, biochemical, small-molecule microarray, Cy5-labelled CALM1 (AID 1111).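 Note: labelled calmodulin applied in Tris saline Tween buffer holding calcium plus EGTA and DTT.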 As to conditions: Cy5-CALM1 binding fluorescence, higher = more signal.
Assay [5] shares this target. Nature of the assay: calcium-bound CALM1 binders on microarrays, profiling panel, artefact control for SMM control-protein annotation, biochemical, small-molecule microarray, Cy5-labelled CALM1, plus calcium (AID 1112).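 Note: score merges spot fluorescence with signal to noise from triplicate slides.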 The settings on record: Cy5-CALM1 binding fluorescence, higher = more signal.
Assay [6] is described as follows: small-molecule microarray binders of probe aWnt5a, primary screen, biochemical, biotinylated probe, 635/667 nm fluorescence (AID 1113).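 Note: score merges 667 nm fluorescence intensity with signal-to-noise per printed feature.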 The settings on record: higher = more signal.
Assay [7] in a line: small-molecule microarray binders of probe aShh, primary screen, biochemical, biotinylated probe, 635/667 nm fluorescence (AID 1114).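 Note: probe is biotin-labelled aShh protein from a stem cell growth factor screen; measures binding of labelled protein to compounds printed on the slide; score merges feature fluorescence at 667 nm with signal-to-noise.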 The settings on record: higher = more signal.
Assay [8] can be described thus: small-molecule microarray binders of probe aNog, primary screen, biochemical, biotinylated probe, 635/667 nm fluorescence (AID 1115).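 Note: probe is biotinylated aNog protein used at 0.15 µg/mL for 1 h at 4 C; z-score combines 667 nm fluorescence of each spot with its signal to noise.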 As to conditions: higher = more signal.
For assay [9], the target named is Torsin-1A-interacting protein 1 (Homo sapiens) (UniProt Q5JTV8). Nature of the assay: LAP1 binders from COS7 cell lysate, primary screen, small-molecule microarray, 635/667 nm fluorescence (AID 1116). As to conditions: COS7-hLAP1 lysate binding, 635 nm fluorescence, higher = more signal.
Chain of Torsin-1A-interacting protein 1 (Homo sapiens) (Q5JTV8 whole entry, looked up): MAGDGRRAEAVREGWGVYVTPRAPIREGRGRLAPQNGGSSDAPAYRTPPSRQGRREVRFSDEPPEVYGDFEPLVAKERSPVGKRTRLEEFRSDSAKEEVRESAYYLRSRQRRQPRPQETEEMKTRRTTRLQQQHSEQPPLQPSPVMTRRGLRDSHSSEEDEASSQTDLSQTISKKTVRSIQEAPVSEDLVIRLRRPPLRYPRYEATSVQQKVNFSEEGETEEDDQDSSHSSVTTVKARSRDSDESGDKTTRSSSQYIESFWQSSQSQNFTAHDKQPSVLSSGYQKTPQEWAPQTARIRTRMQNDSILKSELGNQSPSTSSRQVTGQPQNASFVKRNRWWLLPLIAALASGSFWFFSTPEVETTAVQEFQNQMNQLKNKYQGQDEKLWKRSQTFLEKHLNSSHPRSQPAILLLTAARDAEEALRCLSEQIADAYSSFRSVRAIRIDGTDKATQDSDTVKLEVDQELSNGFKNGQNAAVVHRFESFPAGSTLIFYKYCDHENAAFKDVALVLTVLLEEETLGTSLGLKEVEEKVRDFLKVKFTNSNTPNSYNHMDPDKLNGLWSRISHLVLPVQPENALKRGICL
For assay [10], the target named is Alpha-bungarotoxin (Bungarus multicinctus) (UniProt P60615). Nature of the assay: alpha-bungarotoxin binders on microarray, profiling panel, artefact control for SMM control protein annotation, biochemical, small-molecule microarray, Alexa647 label, 635/667 nm fluorescence (AID 1117). As to conditions: alpha-BTX-A647 binding fluorescence, higher = more signal.
Chain of Alpha-bungarotoxin (Bungarus multicinctus) (P60615 whole entry, looked up): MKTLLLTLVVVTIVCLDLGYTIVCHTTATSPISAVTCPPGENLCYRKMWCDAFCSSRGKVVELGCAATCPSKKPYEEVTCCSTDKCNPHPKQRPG
The next assay has as its target Albumin (Bos taurus) (UniProt P02769). Description: bovine serum albumin binders on microarray, profiling panel, artefact control for SMM control protein annotation, biochemical, small-molecule microarray, Alexa647 label, 635/667 nm fluorescence (AID 1118).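 Note: score merges 667 nm emission intensity and signal-to-noise per printed compound spot.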 As to conditions: BSA-A647 binding, fluorescence 635 nm, higher = more signal.
Assay [11] can be described thus: small-molecule microarray binders of probe aXIP, primary screen, biochemical, NeuroSMM set, 635/667 nm fluorescence (AID 1119).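 Note: probe is the protein aXip251-270 applied at 1 µg/mL to compound-printed slides; binding of probe to printed compounds measured as 667 nm fluorescence plus signal to noise.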 As to conditions: higher = more signal, called active from +8 up or from −8 down.
Assay [12] is described as follows: small-molecule binders of probe aNOTCH3, primary screen, biochemical, small-molecule microarray, 635/667 nm fluorescence (AID 1120).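 Note: probe is a biotin-tagged antibody raised against NOTCH3 rather than NOTCH3 protein; score merges spot fluorescence near 667 nm with spot signal to noise.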 As to conditions: higher = more signal.
Assay [13] in a line: small-molecule binders of probe aNOTCH2, primary screen, biochemical, small-molecule microarray, 635/667 nm fluorescence (AID 1121).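 Note: score merges feature fluorescence read at 667 nm with its signal to noise.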 The settings on record: higher = more signal.
Assay [14] concerns the target Carbonic anhydrase 2 (Homo sapiens) (UniProt P00918). Description: CAII small-molecule binders, profiling panel, biochemical, small-molecule microarray, Alexa647-labelled CAII (AID 1122). The settings on record: CAII-A647 binding fluorescence, higher = more signal.
Assay [15] can be described thus: COS7 lysate on small-molecule microarray, probe aHis, 635 nm (AID 1123).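 Note: z-score combines 667nm fluorescence intensity with signal-to-noise per printed compound spot.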 The settings on record: COS7 cell lysate, fluorescence, higher = more signal.
Assay [16] in a line: compound binding in COS7 lysate, probe aLAP1, primary screen, cell lysate, small-molecule microarray (AID 1124).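 Note: lysate comes from COS7 cells expressing LAP1 and is applied at 0.3 µg/mL; score merges spot fluorescence near 667 nm with signal-to-noise over triplicate slides.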 The settings on record: probe aLAP1, fluorescence, higher = more signal.
The test system of a further assay is Sam68 (KHDRBS1). Description: Sam68 small-molecule binders, primary screen, biochemical, small-molecule microarray, 635 nm fluorescence (AID 1125).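 Note: score merges 667 nm channel intensity with signal to noise over triplicate slides.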 The settings on record: small-molecule microarray binding, higher = more signal.
The test system of assay [17] is Chordin-like protein 2 (CHRDL2). Description: CHRDL2 small-molecule binders, primary screen, biochemical, small-molecule microarray, 635 nm fluorescence (AID 1126).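 Note: printed compound slides probed with Chrdl2 protein at 4 µg/mL for 1 h at 4 C; score merges 667 nm emission intensity with signal to noise over three replicate slides.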 The settings on record: small-molecule microarray binding, fluorescence 635 nm; higher = more signal.
For assay [18], the target named is Concanavalin-A (Canavalia ensiformis) (UniProt P02866). Description: ConA small-molecule binders, primary screen, artefact control for SMM control protein annotation, biochemical, small-molecule microarray, Alexa647 label, 635 nm (AID 1127).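 Note: z combines 667 nm emission intensity with signal-to-noise across three replicate slides.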 The settings on record: ConA-A647 binding fluorescence, higher = more signal.
Chain of Concanavalin-A (Canavalia ensiformis) (P02866 whole entry, looked up): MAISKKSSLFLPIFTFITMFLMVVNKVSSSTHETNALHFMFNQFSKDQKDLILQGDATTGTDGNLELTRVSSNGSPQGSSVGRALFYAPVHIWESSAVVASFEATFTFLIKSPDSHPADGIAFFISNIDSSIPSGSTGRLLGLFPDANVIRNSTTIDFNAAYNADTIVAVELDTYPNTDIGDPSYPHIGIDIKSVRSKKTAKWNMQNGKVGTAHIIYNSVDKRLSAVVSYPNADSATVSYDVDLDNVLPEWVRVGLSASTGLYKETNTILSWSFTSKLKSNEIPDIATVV

Calls of active or inactive are those of the source.

Chain of Albumin (Bos taurus) (P02769 whole entry, looked up): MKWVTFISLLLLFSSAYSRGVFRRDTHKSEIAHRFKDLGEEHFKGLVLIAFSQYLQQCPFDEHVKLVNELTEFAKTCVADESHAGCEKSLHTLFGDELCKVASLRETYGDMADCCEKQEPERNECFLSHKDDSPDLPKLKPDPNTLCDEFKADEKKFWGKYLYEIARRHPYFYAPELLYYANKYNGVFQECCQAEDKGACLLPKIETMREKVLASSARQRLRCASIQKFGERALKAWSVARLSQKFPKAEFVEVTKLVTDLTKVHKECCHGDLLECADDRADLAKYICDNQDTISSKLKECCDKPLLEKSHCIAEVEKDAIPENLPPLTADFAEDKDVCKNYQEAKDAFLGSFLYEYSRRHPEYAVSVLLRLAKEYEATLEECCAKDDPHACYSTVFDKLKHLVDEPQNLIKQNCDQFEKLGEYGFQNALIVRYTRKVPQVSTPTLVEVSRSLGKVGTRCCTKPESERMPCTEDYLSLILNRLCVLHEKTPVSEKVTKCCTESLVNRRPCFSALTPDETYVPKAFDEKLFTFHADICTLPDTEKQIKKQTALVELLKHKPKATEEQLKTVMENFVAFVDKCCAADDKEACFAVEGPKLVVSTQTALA

Regarding `CCCCCN1CC=CC23O[C@@H]4C=CCOC(=O)[C@@H]4[C@H]2C(=O)N(CCO)[C@@H]3C1=O` (stereo not given in full), the composite z-score was 0.673 in assay [1]; -0.397 in [3]; -0.343 in assay [4]; 0.595 in [5]; -0.172 in assay [6]; -0.138 in [7]. The composite z-score is -0.305 in [8]; 0.665 in [9]; -0.514 in assay [10]; -0.141 in the assay with Albumin (Bos taurus); -0.221 in assay [12]; -0.14 in assay [13]. In addition, the composite z-score was 0.907 in [14]; 1.28 in [15]; -0.0117 in assay [16]; -0.263 with Sam68 (KHDRBS1); -1.33 in [17]; -0.502 in assay [18]. In [2], this molecule gave a z-score of 0.644. Moreover, the composite Z-score in [11] was 0.403 (inactive).

Turning to `COc1cc2c(cc1OC)CN(C(=O)[C@@H]1[C@H]3C(=O)O[C@H](c4ccccc4)[C@H](c4ccccc4)N3[C@H](c3ccc(O)cc3)[C@@]13C(=O)Nc1ccc(C#CCCO)cc13)CC2`, the composite z-score was 1.12 in assay [1]; 0.686 in [3]; 0.758 in assay [4]; -0.224 in [5]; -0.0538 in assay [6]; -0.11 in assay [7]. Also, the composite z-score in assay [8] is -0.102; in assay [9], 0.678; in assay [10] it was 0.319; in the assay with Albumin (Bos taurus) it was 0.571; in assay [12], -0.0699; in assay [13], -0.113. Moreover, the composite z-score was found to be 0.606 in assay [14]; 1.08 in assay [15]; 0.78 in [16]; 1.13 in the assay with Sam68 (KHDRBS1); 0.481 in assay [17]; 0.754 in assay [18]. This molecule also displayed a z-score in assay [2] of -1.09. Moreover, the composite Z-score in [11] is 0.37 (inactive).

For the molecule `COC(=O)[C@@]1(Cc2ccc(F)cc2)[C@H]2c3cc(C(=O)N4CCCC4)n(C)c3C[C@H]2CN1C(=O)c1ccccc1`, the composite z-score in assay [1] was -0.919; in [3], -0.917; in assay [4], 2.5; in [5], 1.11; in assay [6], 0.122; in assay [7] it was 0.0044. In addition, the composite z-score in [8] was 1.39; in assay [9], 2.84; in assay [10], 0.121; with Albumin (Bos taurus), 0.942; in assay [12] it was 0.49; in assay [13] it was 0.295. The composite z-score in assay [14] is 0.76; in [15], 3.32; in assay [16], 1.01; with Sam68 (KHDRBS1), 1.31; in assay [17], -1.04; in assay [18] it was 0.683. Besides, the z-score in assay [2] is -1.4. Besides, in assay [11], the composite Z-score was 0.929 (inactive).

In the case of `Cc1ccc(F)cc1S(=O)(=O)N[C@@H]1CCN(Cc2cccc3[nH]ccc23)C1`, the composite z-score was -0.0347 in assay [1]; 0.682 in [3]; -0.517 in assay [4]; -1.03 in assay [5]; -0.0685 in assay [6]; -0.153 in assay [7]. In addition, the composite z-score in [8] is -0.492; in assay [9] it was 0.852; in assay [10], 0.111; in the assay with Albumin (Bos taurus) it was -0.864; in [12] it was 0.0749; in assay [13], -0.154. Also, the composite z-score was 0.708 in assay [14]; -0.339 in assay [15]; 0.136 in assay [16]; 0.289 in the assay with Sam68 (KHDRBS1); 1.23 in [17]; 0.249 in assay [18]. The z-score in assay [2] was -1.57. In addition, the composite Z-score in [11] was -1.15 (inactive).

`COCCOC(=O)N1C(=O)[C@@]2(c3cc(C#CCCO)ccc31)[C@H](C(N)=O)[C@H]1C(=O)O[C@H](c3ccccc3)[C@H](c3ccccc3)N1[C@@H]2c1ccc(OCCO)cc1`: the composite z-score is 1.28 in assay [1]; 0.957 in assay [3]; 1.1 in [4]; -0.351 in assay [5]; -0.0303 in assay [6]; 0.0253 in assay [7]. Further, the composite z-score in [8] was -0.371; in [9] it was 1.46; in [10] it was 0.787; with Albumin (Bos taurus) it was 0.489; in [12], 0.12; in assay [13] it was 0.0248. Besides, the composite z-score in assay [14] came to 0.354; in assay [15], 2.21; in [16], 0.667; with Sam68 (KHDRBS1), 1.29; in assay [17], 0.618; in assay [18], 1.15. The z-score in assay [2] is -1.14. In [11], the composite Z-score is 0.206 (inactive).
